Assay results published in PubChem BioAssay (NCATS).
Records with an inconclusive call do not appear. Activity calls are given as the source filed them. Calls follow the shape of the dose curve; as a rule, active = well fitted inhibition curve with a large enough effect; inconclusive = small, poorly fitted or top-dose-only effect; inactive = flat fitted curve, though single readings scatter.

Tests used:
Assay in all cases: qHTS profiling for inhibitors of Plasmodium falciparum proliferation (AID 504749); also: nearly all actives have a fitted effect of over 60% in size
Conditions in all cases: P. falciparum in erythrocytes, SYBR Green DNA, 72 h; series mostly up to 28.7 µM
[1] = tested on: JCK
Summary of the method: (§1)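 Each compound contacts P. falciparum-infected red blood cells for 72 h at 37 C; lysis buffer (Tris, EDTA, saponin, Triton X, SYBR Green I) is added and fluorescence measured next morning; values normalized to controls.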

[2] = tested on: N140
Summary of the method: as §1

[3] = tested on: P93_24
Summary of the method: as §1

[4] = tested on: P94_40
Summary of the method: as §1

[5] = tested on: PAD
Summary of the method: as §1

[6] = tested on: PC15
Summary of the method: as §1

[7] = tested on: PC26
Summary of the method: as §1

[8] = tested on: PC49
Summary of the method: as §1

[9] = tested on: SC27B
Summary of the method: as §1

[10] = tested on: TAB109
Summary of the method: as §1

Measured: Potency

N[C@@H](CSCCCO)C(=O)O
inactive: all assays above

CC(C)(C)NCC(O)COc1ccc(NC(=O)NC2CCCCC2)cc1 (stereo not given)
inactive: all assays above

COc1cc2[nH]c(=O)[nH]c(=O)c2cc1OC
inactive: all assays above

O=S(=O)(O)NC1CCCCC1
inactive: all assays above

[O-][n+]1cccc(CO)c1
inactive: all assays above

CCCCC(CC)COC(=O)c1ccccc1O (stereo not given)
inactive: all assays above

CC(=O)Oc1ccc(C2(c3ccc(OC(C)=O)cc3)C(=O)Nc3ccccc32)cc1
inactive: all assays above

Cc1ncc(COP(=O)(O)O)c(C=O)c1O
inactive: all assays above

Cc1ccc(C(C)C)cc2c(C)ccc1-2
inactive: all assays above

Cc1cccc(C)c1NC(=O)CN(CC(=O)O)CC(=O)O
inactive: all assays above

O=c1cc[nH]c(=S)[nH]1
inactive: all assays above

CCCCOC(=O)c1ccc(O)cc1
inactive: all assays above

COC(=O)C1=C(C)NC(C)=C(C(=O)OC)C1c1ccccc1[N+](=O)[O-]
inactive: all assays above

CC(=O)Nc1ccc(/C=N/NC(N)=S)cc1
inactive: all assays above

COc1cc(C(=O)N2CCOCC2)cc(OC)c1OC
inactive: all assays above

C=Cc1c(C)c2cc3[nH]c(cc4nc(cc5nc(cc1[nH]2)C(C)=C5CCC(=O)O)C(CCC(=O)O)=C4C)c(C)c3C=C
inactive: all assays above

O=C1c2c(O)cccc2Cc2cccc(O)c21
inactive: all assays above

CCCCOc1cc(C(=O)OCCN(CC)CC)ccc1N
inactive: all assays above

CC1(C)OC(=O)NC1=O
inactive: all assays above

Cn1c(=O)c2c(ncn2CC2OCCO2)n(C)c1=O
inactive: all assays above

CCOc1ccc2ccccc2c1C(=O)N[C@@H]1C(=O)N2[C@@H]1SC(C)(C)[C@@H]2C(=O)O
inactive: all assays above

Nc1ccc(S(=O)(=O)NC(=O)c2ccccc2)cc1
inactive: all assays above

CCCCc1ncc(/C=C(\Cc2cccs2)C(=O)O)n1Cc1ccc(C(=O)O)cc1
inactive: all assays above

CCCCCCCCCCCCCCCCCCOCC(O)CO (stereo not given)
inactive: all assays above
